# Laboratory results as given in PubChem BioAssay (NCATS).
# Inconclusive results are not listed. Entries that show only a call come without a potency. Activity calls are given as the source filed them. Calls follow the shape of the full dose curve.
# Assay: Primary qHTS for inhibitors of MERS-S pseudo-typed particle cell entry (AID 1479149); also: nearly all actives have a fitted effect of over 60% in size
# Conditions: MERS-S pseudotyped particle entry, luciferase; series mostly up to 57.1 µM; activity change, negative = inhibition: at the top concentration
SMILES,"activity change, negative = inhibition",outcome,Potency
CCc1ccc(C(=O)C(C)CN2CCCCC2)cc1 (stereo unspecified),-25% (inactive),–,–
CN1CCC(=C2c3ccccc3CCc3cccnc32)CC1,–,inactive,–
C/C=C/C(=O)N(CC)c1ccccc1C,–,inactive,–
O=c1[nH]c(=O)c2[nH]c(=O)[nH]c2[nH]1,–,inactive [at 11.4 µM],–
CCOC(CN1CCN(CC(C)C(=O)c2ccccc2)CC1)c1ccccc1 (stereo unspecified),–,inactive [at 26.4 µM],–
CCOCCOC(=O)/C=C/c1ccc(OC)cc1,–,inactive,–
CC(Oc1c(Cl)cccc1Cl)C1=NCCN1 (stereo unspecified),–,inactive,–
COC1=C(OC)C(=O)C(CCCCCCCCCCO)=C(C)C1=O,-4.51% (inactive),–,–
CCCCNc1ccc(C(=O)OCCN(C)C)cc1,–,inactive,–
Cc1ccc(/C(=C\CN2CCCC2)c2ccccn2)cc1,-5.15% (inactive),–,–
CCOC(=O)OC(C)OC1=C(C(=O)Nc2ccccn2)N(C)S(=O)(=O)c2ccccc21 (stereo unspecified),–,inactive,–
CC[N+](CC)(CC(=O)Nc1c(C)cccc1C)Cc1ccccc1,–,–,inactive
Nc1ccn(C2CO[C@H](CO)O2)c(=O)n1 (stereo partly specified),–,inactive,–
CC(=O)[C@@]1(O)CC[C@H]2[C@@H]3C[C@H](C)C4=CC(=O)CC[C@]4(C)[C@H]3CC[C@@]21C,-13% (inactive),–,–
CCn1c(=O)c2c(nc(C=Cc3ccc(OC)c(OC)c3)n2C)n(CC)c1=O,–,inactive,–
CCN(CC)C(=O)Nc1ccc(OCC(O)CNC(C)(C)C)c(C(C)=O)c1 (stereo unspecified),–,inactive,–
C=CCc1ccccc1OCC(O)CNC(C)C (stereo unspecified),-10.7% (inactive),–,–
CN(C)CCC(c1ccccc1)c1ccccn1 (stereo unspecified),-3.63% (inactive),–,–
O=c1oc2c(O)c(O)cc3c(=O)oc4c(O)c(O)cc1c4c23,–,inactive [at 26.4 µM],–

SMILES,"activity change, negative = inhibition",outcome,Potency
C[C@H](O)C(=O)Nc1c(I)c(C(=O)NC(CO)CO)c(I)c(C(=O)NC(CO)CO)c1I,–,inactive,–
C1CCN2C[C@@H]3C[C@@H](CN4CCCC[C@@H]34)[C@H]2C1,–,inactive,–
C=C1c2cccc(O)c2C(O)=C2C(=O)[C@]3(O)C(O)=C(C(N)=O)C(=O)[C@@H](N(C)C)[C@@H]3[C@@H](O)[C@H]12,2.12% (inactive),–,–
Nc1c(NC/C=C\COc2cc(CN3CCCCC3)ccn2)c(=O)c1=O,–,inactive [at 26.4 µM],–
Cc1ccc(N(CC2=NCCN2)c2cccc(O)c2)cc1,-18.5% (inactive),–,–
CCOC(=O)c1ccc(OC(=O)CCCCCN=C(N)N)cc1,-12.1% (inactive),–,–
Cn1cc(C(=O)[C@@H]2CCc3nc[nH]c3C2)c2ccccc21,–,inactive,–
c1ccc(CC2=NCCN2)cc1,2.08% (inactive),–,–
C[N+]1(C)CCC(=C(c2ccccc2)c2ccccc2)CC1,-24.9% (inactive),–,–
O=C(OCC(O)CO)c1ccccc1Nc1ccnc2cc(Cl)ccc12 (stereo unspecified),–,inactive,–
C[C@@H](C1=C(CCN(C)C)Cc2ccccc21)c1ccccn1,–,inactive,–
COc1cc(NS(=O)(=O)c2ccc(N)cc2)ncn1,-2.17% (inactive),–,–
CCN[C@@H]1C[C@H](N)[C@@H](OC2OC(CN)=CCC2N)[C@H](O)[C@H]1O[C@H]1OC[C@](C)(O)[C@H](NC)[C@H]1O (stereo partly specified),–,inactive [at 0.573 µM],–
O=S(=O)(c1cccc2cnccc12)N1CCCNCC1,–,inactive,–
CCc1oc2ccccc2c1C(=O)c1cc(Br)c(O)c(Br)c1,–,inactive,–
O=C1O[C@H]([C@@H](O)CO)C(O)=C1O,-0.927% (inactive),–,–
CN1CCC(=C2c3ccccc3CC(=O)c3sccc32)CC1,3.99% (inactive),–,–
CCOC(=O)[C@H](CCc1ccccc1)N[C@@H](C)C(=O)N(CC(=O)O)C1Cc2ccccc2C1,–,inactive,–
C=CCOc1cc(Cl)ccc1C(=O)NCCN(CC)CC,-30.4% (inactive),–,–

# Assay: Primary qHTS for Vero E6 cytotoxicity: counterscreen for inhibitors of SARS-S pseudo-typed particle cell entry (AID 1479150)
# Conditions: cell viability; series mostly up to 57.1 µM; activity change, negative = cytotoxicity: at the top concentration
SMILES,"activity change, negative = cytotoxicity",outcome,Potency
CCc1ccc(C(=O)C(C)CN2CCCCC2)cc1 (stereo unspecified),3.03% (inactive),–,–
CN1CCC(=C2c3ccccc3CCc3cccnc32)CC1,–,inactive,–
C/C=C/C(=O)N(CC)c1ccccc1C,–,inactive,–
O=c1[nH]c(=O)c2[nH]c(=O)[nH]c2[nH]1,–,inactive [at 11.4 µM],–
CCOC(CN1CCN(CC(C)C(=O)c2ccccc2)CC1)c1ccccc1 (stereo unspecified),-13.9% [at 26.4 µM] (inactive),–,–
CCOCCOC(=O)/C=C/c1ccc(OC)cc1,–,inactive,–
CC(Oc1c(Cl)cccc1Cl)C1=NCCN1 (stereo unspecified),–,inactive,–
COC1=C(OC)C(=O)C(CCCCCCCCCCO)=C(C)C1=O,–,inactive,–
CCCCNc1ccc(C(=O)OCCN(C)C)cc1,–,inactive,–
Cc1ccc(/C(=C\CN2CCCC2)c2ccccn2)cc1,-9.66% (inactive),–,–
CCOC(=O)OC(C)OC1=C(C(=O)Nc2ccccn2)N(C)S(=O)(=O)c2ccccc21 (stereo unspecified),-4.77% (inactive),–,–
CC[N+](CC)(CC(=O)Nc1c(C)cccc1C)Cc1ccccc1,–,–,inactive
Nc1ccn(C2CO[C@H](CO)O2)c(=O)n1 (stereo partly specified),-3.09% (inactive),–,–
CC(=O)[C@@]1(O)CC[C@H]2[C@@H]3C[C@H](C)C4=CC(=O)CC[C@]4(C)[C@H]3CC[C@@]21C,3.93% (inactive),–,–
CCn1c(=O)c2c(nc(C=Cc3ccc(OC)c(OC)c3)n2C)n(CC)c1=O,–,inactive,–
CCN(CC)C(=O)Nc1ccc(OCC(O)CNC(C)(C)C)c(C(C)=O)c1 (stereo unspecified),-23.3% (inactive),–,–
C=CCc1ccccc1OCC(O)CNC(C)C (stereo unspecified),0.199% (inactive),–,–
CN(C)CCC(c1ccccc1)c1ccccn1 (stereo unspecified),–,inactive,–
O=c1oc2c(O)c(O)cc3c(=O)oc4c(O)c(O)cc1c4c23,-0.535% [at 26.4 µM] (inactive),–,–

SMILES,"activity change, negative = cytotoxicity",outcome,Potency
C[C@H](O)C(=O)Nc1c(I)c(C(=O)NC(CO)CO)c(I)c(C(=O)NC(CO)CO)c1I,-5.21% (inactive),–,–
C1CCN2C[C@@H]3C[C@@H](CN4CCCC[C@@H]34)[C@H]2C1,–,inactive,–
C=C1c2cccc(O)c2C(O)=C2C(=O)[C@]3(O)C(O)=C(C(N)=O)C(=O)[C@@H](N(C)C)[C@@H]3[C@@H](O)[C@H]12,–,inactive,–
Nc1c(NC/C=C\COc2cc(CN3CCCCC3)ccn2)c(=O)c1=O,1.61% [at 26.4 µM] (inactive),–,–
Cc1ccc(N(CC2=NCCN2)c2cccc(O)c2)cc1,–,inactive,–
CCOC(=O)c1ccc(OC(=O)CCCCCN=C(N)N)cc1,-8.66% (inactive),–,–
Cn1cc(C(=O)[C@@H]2CCc3nc[nH]c3C2)c2ccccc21,–,inactive,–
c1ccc(CC2=NCCN2)cc1,–,inactive,–
C[N+]1(C)CCC(=C(c2ccccc2)c2ccccc2)CC1,–,inactive,–
O=C(OCC(O)CO)c1ccccc1Nc1ccnc2cc(Cl)ccc12 (stereo unspecified),–,inactive,–
C[C@@H](C1=C(CCN(C)C)Cc2ccccc21)c1ccccn1,-1.2% (inactive),–,–
COc1cc(NS(=O)(=O)c2ccc(N)cc2)ncn1,–,inactive,–
CCN[C@@H]1C[C@H](N)[C@@H](OC2OC(CN)=CCC2N)[C@H](O)[C@H]1O[C@H]1OC[C@](C)(O)[C@H](NC)[C@H]1O (stereo partly specified),-4.98% [at 0.573 µM] (inactive),–,–
O=S(=O)(c1cccc2cnccc12)N1CCCNCC1,1.71% (inactive),–,–
CCc1oc2ccccc2c1C(=O)c1cc(Br)c(O)c(Br)c1,–,inactive,–
O=C1O[C@H]([C@@H](O)CO)C(O)=C1O,–,inactive,–
CN1CCC(=C2c3ccccc3CC(=O)c3sccc32)CC1,–,inactive,–
CCOC(=O)[C@H](CCc1ccccc1)N[C@@H](C)C(=O)N(CC(=O)O)C1Cc2ccccc2C1,–,inactive,–
C=CCOc1cc(Cl)ccc1C(=O)NCCN(CC)CC,–,inactive,–
